Data published in PubChem BioAssay (NCI).
This is part of a sample that, as a whole, favours compounds with a hit. Of some 79,000 tested, about 15% had one in any assay. Unmarked numbers belong to inactive results. Activity calls are given as the source filed them. Cut-off read from the data, not from the text of the source: active = growth inhibition above about 70%; inactive = the rest.

What was measured:
[1] = NCI Yeast Anticancer Drug Screen. Data for the rad50 strain (AID 155);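 note: 0% = growth of vehicle-only cultures of the same strain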; details: S. cerevisiae rad50 strain growth inhibition, stronger effect = higher value
Summary of the method: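 Compounds were tested on a yeast strain with an engineered DNA damage repair alteration; the reported value is growth inhibition normalised to vehicle treatment.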

[2] = NCI Yeast Anticancer Drug Screen. Data for the mec2-1 strain (AID 157); details: S. cerevisiae mec2-1 strain, stronger effect = higher value
Summary of the method: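 Growth inhibition is read against vehicle-treated controls after compound exposure of the mec2-1 yeast strain, which is defective in DNA damage repair or cell cycle control.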

[3] = NCI Yeast Anticancer Drug Screen. Data for the sgs1 mgt1 strain (AID 161);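 note: 0% = growth of cultures given vehicle only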; details: S. cerevisiae sgs1 mgt1 strain, stronger effect = higher value
Summary of the method: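 Percent growth inhibition was derived by comparing compound-exposed mutant yeast with vehicle-exposed cultures. The strain carries alterations in DNA damage repair.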

[4] = NCI Yeast Anticancer Drug Screen. Data for the cln2 rad14 strain (AID 165);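 note: 0% = growth equal to vehicle treated cultures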; details: S. cerevisiae cln2 rad14 strain, stronger effect = higher value
Summary of the method: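 Growth inhibition, relative to vehicle-treated controls, is the read-out. The test organism is a yeast strain with defined genetic alterations, cln2 rad14.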

[5] = NCI Yeast Anticancer Drug Screen. Data for the bub3 strain (AID 167); details: S. cerevisiae bub3 mutant strain, stronger effect = higher value
Summary of the method: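 Growth of a checkpoint-deficient yeast mutant is measured after compound exposure. Values represent inhibition relative to vehicle.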

[6] = NCI Yeast Anticancer Drug Screen. Data for the mlh1 rad18 strain (AID 175); details: S. cerevisiae mlh1 rad18 strain growth inhibition, stronger effect = higher value
Summary of the method: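 Cells of a genetically altered yeast strain, deficient in DNA damage repair, were treated with compound. Their growth was then compared with that of vehicle-treated cultures to give inhibition.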

[7] = at 5.0 µM (retest, dose inferred, filed as 0.5)
[8] = at 50.0 µM (retest, dose inferred, filed as 5.0)

Structure (SMILES) | growth inhibition [1, 7] [%] | growth inhibition [1, 8] | growth inhibition ([1]; at 50.0 µM) | growth inhibition [2, 7] [%] | growth inhibition [2, 8] | growth inhibition ([2]; at 50.0 µM) | growth inhibition [3, 7] [%] | growth inhibition [3, 8] | growth inhibition ([3]; at 50.0 µM) | growth inhibition [4, 7] [%] | growth inhibition [4, 8] | growth inhibition ([4]; at 50.0 µM) | growth inhibition [5, 7] [%] | growth inhibition [5, 8] | growth inhibition ([5]; at 50.0 µM) | growth inhibition [6, 7] [%] | growth inhibition [6, 8] | growth inhibition ([6]; at 50.0 µM)
CC(CCC(=O)O)[C@H]1CCC2[C@@H]3CC(O)[C@@H]4CC(O)CC[C@]4(C)C3CC[C@@]21C (stereo not given in full) | -5 | 44% | 75.4% (active) | -10 | 58% | 74.5% (active) | 5 | 64% | 77.3% (active) | 14 | 70% (active) | 76.2% (active) | -6 | 84% (active) | 50.5% | -8 | 71% (active) | 67.7%
Cc1cccc(Cc2ccc(Cl)cc2)c1O | 4 | 99% (active) | 99.3% (active) | -1 | 100% (active) | 99.5% (active) | 5 | 99% (active) | 99.5% (active) | -10 | 99% (active) | 99.3% (active) | -6 | 99% (active) | 99.2% (active) | -2 | 99% (active) | 99% (active)
Oc1ccc(C(O)(c2ccccc2)c2ccccc2)c2ccccc12 | 45 | 94% (active) | 98.2% (active) | 12 | 98% (active) | 97.9% (active) | 59 | 93% (active) | 98.5% (active) | 28 | 67% | 97.2% (active) | 7 | 43% | 98% (active) | 20 | 96% (active) | 97.5% (active)
CC(C)c1ccc2c(c1)CCC1C(C)(CN)CCCC21C (stereo not given) | 27 | 100% (active) | 99.2% (active) | 0 | 100% (active) | 99.6% (active) | 35 | 100% (active) | 99.5% (active) | -6 | 99% (active) | 98.7% (active) | 10 | 100% (active) | 99.3% (active) | 32 | 100% (active) | 99.1% (active)
CN(NC1OC(=O)c2ccccc21)c1ccc(C(F)(F)F)cc1[N+](=O)[O-] (stereo not given) | 46 | 39% | 65.7% | 33 | 36% | 54.2% | 43 | 49% | 55.1% | 25 | 31% | 71.2% (active) | 43 | 69% | 36.2% | 47 | 48% | 54.5%
